In PubChem BioAssay (NCI) one finds growth inhibition data, which are given here for ten compounds.

Experiment [1] in a line: NCI Yeast Anticancer Drug Screen. Data for the rad50 strain (AID 155).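 Also: 0% = growth of vehicle-only cultures of the same strain.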 The note with it: S. cerevisiae rad50 strain growth inhibition, stronger effect = higher value. The procedure, abridged:
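A DNA repair-deficient yeast mutant serves as the test organism; compound-induced growth inhibition is calculated against vehicle-treated cells.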

The nature of experiment [2]: NCI Yeast Anticancer Drug Screen. Data for the mec2-1 strain (AID 157). Conditions: S. cerevisiae mec2-1 strain, stronger effect = higher value. An outline of the steps:
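Compounds were applied to mec2-1 yeast cells. Their growth was then compared with that of vehicle-treated cultures to give growth inhibition.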

Experiment [3] in a line: NCI Yeast Anticancer Drug Screen. Data for the sgs1 mgt1 strain (AID 161).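 Also: 0% = growth of cultures given vehicle only.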 Conditions: S. cerevisiae sgs1 mgt1 strain, stronger effect = higher value. The procedure, abridged:
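Percent growth inhibition was derived by comparing compound-exposed mutant yeast with vehicle-exposed cultures. The strain carries alterations in DNA damage repair.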

Experiment [4] is described as follows: NCI Yeast Anticancer Drug Screen. Data for the cln2 rad14 strain (AID 165).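 Also: 0% = growth equal to vehicle treated cultures.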 Conditions: S. cerevisiae cln2 rad14 strain, stronger effect = higher value. An outline of the steps: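 Strain: cln2 rad14 yeast, altered in cell cycle control and DNA damage repair. Read-out: growth inhibition vs vehicle.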
The nature of experiment [5]: NCI Yeast Anticancer Drug Screen. Data for the bub3 strain (AID 167). Conditions: S. cerevisiae bub3 mutant strain, stronger effect = higher value. The procedure, abridged: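 Inhibition values come from growth of compound-treated mutant yeast normalised to vehicle-treated controls.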
Experiment [6] is described as follows: NCI Yeast Anticancer Drug Screen. Data for the mlh1 rad18 strain (AID 175). The note with it: S. cerevisiae mlh1 rad18 strain growth inhibition, stronger effect = higher value. An outline of the steps:
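A repair-deficient yeast strain is exposed to test compound, and growth is scored relative to vehicle-treated controls.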

Where [7] appears, read: at 5.0 µM (retest, dose inferred, filed as 0.5).
Setting [8] is: at 50.0 µM (retest, dose inferred, filed as 5.0).

Compounds without any hit were thinned out: in the full panel of roughly 79,000, 15% have a hit. A number with no mark means an inactive call. Active and inactive are the calls of the source. Rule as the data show it: active = growth inhibition above about 70%; inactive = the rest.

For the compound `Cc1nn(C(=S)S)c(C)c1N=Nc1ccc(Br)cc1`, the growth inhibition in experiment [1] (setting [7]) was 14%; in experiment [1] (setting [8]) it was 97% (active); in experiment [1] (at 50.0 µM), 99.4% (active); in experiment [2] (setting [7]) it was 0%; in experiment [2] (setting [8]), 99% (active); in experiment [2] (at 50.0 µM), 99.6% (active). In addition, the growth inhibition in experiment [3] (setting [7]) was 8%; in experiment [3] (setting [8]), 99% (active); in experiment [3] (at 50.0 µM) it was 99.2% (active); in experiment [4] (setting [7]), -7%; in experiment [4] (setting [8]), 98% (active); in experiment [4] (at 50.0 µM), 99.4% (active). Further, the growth inhibition was -2% in experiment [5] (setting [7]); 98% (active) in experiment [5] (setting [8]); 82.2% (active) in experiment [5] (at 50.0 µM); 0% in experiment [6] (setting [7]); 99% (active) in experiment [6] (setting [8]); 99.2% (active) in experiment [6] (at 50.0 µM).

Consider `O=C(/C=C\c1ccc([N+](=O)[O-])o1)/C=C/c1ccc([N+](=O)[O-])o1`, for which the growth inhibition in experiment [1] (setting [7]) is 36%; in experiment [1] (setting [8]) it was 96% (active); in experiment [1] (at 50.0 µM), 96.8% (active); in experiment [2] (setting [7]), 33%; in experiment [2] (setting [8]), 98% (active); in experiment [2] (at 50.0 µM) it was 97.1% (active). Moreover, the growth inhibition in experiment [3] (setting [7]) was 52%; in experiment [3] (setting [8]), 98% (active); in experiment [3] (at 50.0 µM), 95% (active); in experiment [4] (setting [7]), 28%; in experiment [4] (setting [8]), 97% (active); in experiment [4] (at 50.0 µM) it was 92.7% (active). Besides, the growth inhibition in experiment [5] (setting [7]) was 38%; in experiment [5] (setting [8]), 97% (active); in experiment [5] (at 50.0 µM), 94.9% (active); in experiment [6] (setting [7]), 91% (active); in experiment [6] (setting [8]), 96% (active); in experiment [6] (at 50.0 µM), 98.2% (active).

Consider `O=[N+]([O-])c1cc(I)cc(/C=N/NS(=O)(=O)c2ccc(F)cc2)c1O`, for which the growth inhibition in experiment [1] (setting [7]) was 16%; in experiment [1] (setting [8]), 36%; in experiment [1] (at 50.0 µM), 84.2% (active); in experiment [2] (setting [7]), 12%; in experiment [2] (setting [8]), 31%; in experiment [2] (at 50.0 µM), 77.7% (active). Further, the growth inhibition in experiment [3] (setting [7]) is 19%; in experiment [3] (setting [8]) it was 47%; in experiment [3] (at 50.0 µM), 89.5% (active); in experiment [4] (setting [7]), 0%; in experiment [4] (setting [8]), 15%; in experiment [4] (at 50.0 µM), 77.8% (active). Besides, the growth inhibition in experiment [5] (setting [7]) is 3%; in experiment [5] (setting [8]), 17%; in experiment [5] (at 50.0 µM) it was 53%; in experiment [6] (setting [7]), 17%; in experiment [6] (setting [8]), 45%; in experiment [6] (at 50.0 µM), 93% (active).

For `CC1(C)NNC(=S)NN1`, the growth inhibition in experiment [1] (setting [7]) is 2%; in experiment [1] (setting [8]) it was 12%; in experiment [1] (at 50.0 µM) it was 5.95%; in experiment [2] (setting [7]) it was -3%; in experiment [2] (setting [8]) it was 8%; in experiment [2] (at 50.0 µM), 15.4%. Also, the growth inhibition in experiment [3] (setting [7]) is 4%; in experiment [3] (setting [8]), 14%; in experiment [3] (at 50.0 µM), 21.3%; in experiment [4] (setting [7]), 12%; in experiment [4] (setting [8]), 7%; in experiment [4] (at 50.0 µM), 9.75%. In addition, the growth inhibition is 23% in experiment [5] (setting [7]); 5% in experiment [5] (setting [8]); 2.4% in experiment [5] (at 50.0 µM); 20% in experiment [6] (setting [7]); 8% in experiment [6] (setting [8]); 41.8% in experiment [6] (at 50.0 µM).

In the case of `Cc1[nH]c2c(C)cccc2c1C1Cc2ccccc2N1` (stereo not given), the growth inhibition in experiment [1] (setting [7]) is 3%; in experiment [1] (setting [8]), 99% (active); in experiment [1] (at 50.0 µM), 98.4% (active); in experiment [2] (setting [7]), -1%; in experiment [2] (setting [8]) it was 99% (active); in experiment [2] (at 50.0 µM) it was 98.8% (active). The growth inhibition in experiment [3] (setting [7]) was -12%; in experiment [3] (setting [8]), 98% (active); in experiment [3] (at 50.0 µM), 98.8% (active); in experiment [4] (setting [7]), -5%; in experiment [4] (setting [8]), 98% (active); in experiment [4] (at 50.0 µM), 98.5% (active). Besides, the growth inhibition in experiment [5] (setting [7]) is 6%; in experiment [5] (setting [8]), 98% (active); in experiment [5] (at 50.0 µM) it was 98.7% (active); in experiment [6] (setting [7]), 4%; in experiment [6] (setting [8]), 98% (active); in experiment [6] (at 50.0 µM) it was 98.2% (active).

Take `C=C1C(=O)OC2CC(C)C3C=CC(=O)C3CC12` (stereo not given): the growth inhibition in experiment [1] (setting [7]) is 17%; in experiment [1] (setting [8]), 55%; in experiment [1] (at 50.0 µM), 88.7% (active); in experiment [2] (setting [7]) it was 12%; in experiment [2] (setting [8]) it was 50%; in experiment [2] (at 50.0 µM) it was 91.6% (active). The growth inhibition in experiment [3] (setting [7]) was 15%; in experiment [3] (setting [8]), 57%; in experiment [3] (at 50.0 µM) it was 91.3% (active); in experiment [4] (setting [7]), 24%; in experiment [4] (setting [8]), 40%; in experiment [4] (at 50.0 µM), 89.3% (active). Also, the growth inhibition is 22% in experiment [5] (setting [7]); 72% (active) in experiment [5] (setting [8]); 88.2% (active) in experiment [5] (at 50.0 µM); 16% in experiment [6] (setting [7]); 34% in experiment [6] (setting [8]); 90.6% (active) in experiment [6] (at 50.0 µM).

With `CCCCCCCCCCCC(=O)N(CCOC(=O)c1ccco1)CCOC(=O)c1ccco1`, the growth inhibition is 46% in experiment [1] (setting [7]); 96% (active) in experiment [1] (setting [8]); 99% (active) in experiment [1] (at 50.0 µM); 43% in experiment [2] (setting [7]); 99% (active) in experiment [2] (setting [8]); 99% (active) in experiment [2] (at 50.0 µM). Also, the growth inhibition is 31% in experiment [3] (setting [7]); 98% (active) in experiment [3] (setting [8]); 99.2% (active) in experiment [3] (at 50.0 µM); 29% in experiment [4] (setting [7]); 98% (active) in experiment [4] (setting [8]); 98.5% (active) in experiment [4] (at 50.0 µM). Besides, the growth inhibition in experiment [5] (setting [7]) was 34%; in experiment [5] (setting [8]) it was 96% (active); in experiment [5] (at 50.0 µM) it was 97.8% (active); in experiment [6] (setting [7]), 34%; in experiment [6] (setting [8]), 97% (active); in experiment [6] (at 50.0 µM) it was 98.8% (active).

For `NC(=S)c1cccc(OCCCOc2ccccc2)c1`, the growth inhibition was 2% in experiment [1] (setting [7]); 4% in experiment [1] (setting [8]); 99.2% (active) in experiment [1] (at 50.0 µM); 0% in experiment [2] (setting [7]); 14% in experiment [2] (setting [8]); 99.6% (active) in experiment [2] (at 50.0 µM). Besides, the growth inhibition in experiment [3] (setting [7]) is 11%; in experiment [3] (setting [8]), 17%; in experiment [3] (at 50.0 µM) it was 98.7% (active); in experiment [4] (setting [7]), -8%; in experiment [4] (setting [8]) it was 1%; in experiment [4] (at 50.0 µM) it was 98.2% (active). Moreover, the growth inhibition is 6% in experiment [5] (setting [7]); 13% in experiment [5] (setting [8]); 99.5% (active) in experiment [5] (at 50.0 µM); 4% in experiment [6] (setting [7]); 30% in experiment [6] (setting [8]); 99.3% (active) in experiment [6] (at 50.0 µM).

As for `O=C(Nc1ccccc1O)/C(Cl)=C/Cl`, the growth inhibition in experiment [1] (setting [7]) is -153%; in experiment [1] (setting [8]) it was 95% (active); in experiment [1] (at 50.0 µM) it was 98.2% (active); in experiment [2] (setting [7]), -47%; in experiment [2] (setting [8]) it was 97% (active); in experiment [2] (at 50.0 µM) it was 97.8% (active). Besides, the growth inhibition is -57% in experiment [3] (setting [7]); 96% (active) in experiment [3] (setting [8]); 78.8% (active) in experiment [3] (at 50.0 µM); -67% in experiment [4] (setting [7]); 95% (active) in experiment [4] (setting [8]); 93.5% (active) in experiment [4] (at 50.0 µM). The growth inhibition in experiment [5] (setting [7]) was -63%; in experiment [5] (setting [8]), 96% (active); in experiment [5] (at 50.0 µM), 94.8% (active); in experiment [6] (setting [7]) it was -134%; in experiment [6] (setting [8]), 96% (active); in experiment [6] (at 50.0 µM), 99.3% (active).

Consider `c1ccc(-c2nc3nc4ccccc4nc3nc2-c2ccccn2)nc1`, for which the growth inhibition in experiment [1] (setting [7]) was -8%; in experiment [1] (setting [8]), 84% (active); in experiment [1] (at 50.0 µM), 24.9%; in experiment [2] (setting [7]) it was 4%; in experiment [2] (setting [8]) it was 92% (active); in experiment [2] (at 50.0 µM), 0.9%. The growth inhibition in experiment [3] (setting [7]) was 8%; in experiment [3] (setting [8]), 87% (active); in experiment [3] (at 50.0 µM), 20.6%; in experiment [4] (setting [7]), -5%; in experiment [4] (setting [8]) it was 85% (active); in experiment [4] (at 50.0 µM), -19.1%. In addition, the growth inhibition was -4% in experiment [5] (setting [7]); 98% (active) in experiment [5] (setting [8]); 50.6% in experiment [5] (at 50.0 µM); 14% in experiment [6] (setting [7]); 98% (active) in experiment [6] (setting [8]); 22.8% in experiment [6] (at 50.0 µM).
